Bioassay records from PubChem.
An excerpt weighted towards active compounds, which were near 10% of everything screened.
GPT2 inh: inhibitors of human GPT2 alanine aminotransferase; 0.25% of 100,000 active; Recombinant GPT2, coupled pyruvate oxidase/HRP Amplex Red fluorescence; Q8TD30; Potency, µM (highest dose often 57.7 µM), usual class: inhibitors; further: nearly all actives have a fitted effect of over 60% in size
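Fluorescence read-out: pyruvate from GPT2 turnover coupled to pyruvate oxidase, HRP and Amplex Red (0.2mM ThPP, 0.2U/mL PO and HRP, 50uM Amplex final). Substrates 250uM a-KG, 2mM L-alanine; enzyme 10ng/uL; 30 min RT.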
Luciferase inh: Photinus pyralis luciferase inhibition. Potency, µM (top dose mostly 115 µM), hits mostly inhibitors. P08659. 2.5% of 76,000 active. purified P. pyralis luciferase, luminescence, biochemical; further: nearly all actives have a fitted effect of over 65% in size
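Purified 10nM P. pyralis luciferase with 10uM D-luciferin and 10uM ATP in 50mM Tris acetate pH 7.5, 10mM Mg acetate, 0.01% Tween-20, 0.05% BSA. qHTS titration; luminescence read by CCD imager.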
HEK cytotox: HEK 293 cell cytotoxicity; HEK 293 viability, ATP luminescence (CellTiter-Glo), 48-72 h; Potency, µM (top dose mostly 115 µM), actives largely listed as inhibitors; 6.6% of 94,000 active; AID 1345083; further: nearly all actives have a fitted effect of over 60% in size
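CellTiter-Glo luminescence (cellular ATP) was read after 48 or 72 hr of compound exposure at 37 degree Celsius. Cells were HEK 293 plated at 250 cells/well.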
NPR1 antag: human Npr1 receptor antagonism | P16066 | HEK293 hNpr1 GloSensor cGMP, ANP-stimulated luminescence | Potency, µM (doses to about 46.3 µM), actives largely listed as inhibitors | 1.6% of 76,000 active; calls by dose curve; further: nearly all actives have a fitted effect of over 60% in size
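HEK293 cells stably expressing human Npr1 and cGMP GloSensor pGS-40F, loaded 2 h with 2% GloSensor reagent, given compound 30 min at room temperature. Luminescence read before and 20 min after 0.1 nM hNppA.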
3T3 cytotox: NIH 3T3 cell cytotoxicity | Potency, µM (titrated, usually from 96.7 µM), usual class: inhibitors | 4.3% of 94,000 active | NIH 3T3 viability, CellTiter-Glo ATP luminescence, 48-72 h; further: nearly all actives have a fitted effect of over 55% in size
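Mouse fibroblast NIH 3T3 cells, 400 per well, received compound via pintool and were incubated for 48 or 72 hr prior to CellTiter-Glo ATP luminescence measurement.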
Hits are given with their value; n = inactive; u = inconclusive; x = no result shown; ! = a repeat was not active; [ ] = remark or other dose. Unless noted, the call rests on the fitted dose curve; in most records, active means well fitted curve in the direction sought with a large enough effect; inconclusive means small, poorly fitted or top-dose-only effect, or another doubt; inactive means no such curve, though single readings can be large; an effect the other way counts as inactive or inconclusive.

SMILES	GPT2 inh	Luciferase inh	HEK cytotox	NPR1 antag	3T3 cytotox
Cc1ccc(-c2cccc(CN)c2)c(C)c1	n	x	45µM	x	28µM
COc1ccc(CNC(=O)C2(c3ccc(OC)cc3)CCOCC2)cc1	x	x	n	x	n
NC1CCc2nn(CC(=O)NCc3ccc4c(c3)OCO4)c(=O)n2CC1 (centres undefined)	u	n	n	n	n
O=C(N[C@@H]1CN(Cc2ccccn2)CCC[C@H]1O)c1ccc(OCc2ccccc2)cc1	u	n	89.1µM	n	u
CN(Cc1cccc(C(F)(F)F)c1)C(=O)Cc1cccc(Cl)c1	n	u	u	n	n
CC(C)C[C@@H]1N[C@H](C(=O)O)Cc2cn(CC3CC3)c3cccc1c23	n	n	u	u	u
O=C(NCc1cccc(F)c1)C1CCN(C(=O)c2ncn3c2COC(c2ccccc2)C3)CC1 (centres undefined)	n	5µM	u	n	n
COc1ccccc1-c1nc(-c2c(C)noc2C)cc2[nH]c(C)cc12	n	n	u	n	25µM
Cc1[nH]cnc1CN1CCc2nc(C(=O)Nc3cccc(C(F)(F)F)c3)oc2CC1	n	n	u	n	u
CC(=O)N1CCCC2(C1)CN(C)c1ccc(C(=O)NCC3CC3)cc12 (centres undefined)	n	n	n	n	u
Cc1ccc(Nc2ccnc(N3CCC(C(=O)NCc4ccc(F)cc4)CC3)n2)cc1	n	x	u	x	u
O=C(COc1cccc(-c2nnc3n2CCCC3)c1)Nc1ccc(Br)cc1	n	u	u	n	u
Cc1cc(C)cc(-c2ccccc2CN)c1	n	x	112µM	x	u
COc1cccc(CNC(=O)c2noc(-c3ccc(C)cc3)n2)c1	n	28µM	n	n	n
CC1(C)[C@H]2CC[C@@H](CN[S+](=O)([O-])c3ccccc3)[C@@H]1C2	n	n	79µM	n	u
O=C(NCCc1ccc(Cl)cc1)c1ccc2nnc(Cc3ccc(Cl)cc3)n2c1	n	x	28µM	x	28µM
CC1(c2ccccc2)N(Cc2ncccn2)C(=O)OC12CCN(C(=O)c1ccc(Oc3ccccc3)cc1)CC2 (centres undefined)	n	n	39.8µM	n	39.8µM
Cc1nc2c(c(-c3ccc(O)cc3)n1)CN(Cc1cccc3ccccc13)CCC2	n	n	31.6µM	u	31.6µM
C[C@@H](O)CNc1nccc(C2(c3ccccc3Cl)CCNCC2)n1	n	n	n	n	n
COC(=O)[C@@H]1Cc2ncn(Cc3ccc(Cl)cc3)c2CN1C(=O)c1ccc(C#N)cc1	n	n	n	n	u
CC(C)NC(=O)Cn1nc2c(cc1=O)CCCCC2	n	n	n	n	n
Fc1ccc(Nc2cnc3ccc(-c4ccccc4)nn23)cc1	n	n	100µM	n	79µM
O=C(NCc1ccc(Cl)cc1)c1cc2n(n1)CC(c1ccc3c(c1)OCO3)OC2 (centres undefined)	n	n	u	n	u
O=C(NCc1cccc(C(F)(F)F)c1)C1CCCN(c2ccnc3ccnn23)C1 (centres undefined)	n	x	44.7µM	x	u
CN1CCC2(C1)CN(CC1CCOCC1)c1ccc(C(=O)NCCc3ccccc3)cc12 (centres undefined)	n	n	u	n	u
SMILES	GPT2 inh	Luciferase inh	HEK cytotox	NPR1 antag	3T3 cytotox
Cc1ccc(C(=O)N2CCC3(CC2)NC(=O)N(c2cccc(Cl)c2)N3)c(C)c1	u	n	u	n	u
Clc1cc(Cl)cc(NC2CNC2)c1	n	x	63.1µM	x	56.2µM
Cc1ccc(C(=O)N2CCC3(CC2)N=C(c2ccccc2)NO3)cc1	n	n	u	n	n
Cc1cc(Cl)ccc1-c1cccc(CN)c1	n	x	40µM	x	32µM
CN(C)c1ccc(-c2nnc([C@H]3CCN(CC4CCCCC4)C3)o2)cc1	n	u	100µM	n	u
CN1c2cc(C(=O)Nc3ccc(Cl)cc3)ccc2C(=O)N2CCCCC21 (centres undefined)	n	u	u	n	u
COc1cccc(-c2cc3c(=O)n(CCNC(=O)Cc4ccsc4)ccn3n2)c1	n	28.2µM	u	n	n
Fc1ccccc1CN1CCC[C@H]1c1nc(-c2ccnc(N3CCOCC3)c2)no1	u	n	89µM	n	u
COc1ccc(-c2cn3cc(C(=O)NC(C)C)nc3s2)cc1	n	x	u	x	u
CC(C)c1nc2c(c(-c3ccc(O)cc3)n1)CCN(Cc1ccc(C(F)(F)F)cc1)CC2	n	n	35.5µM	n	39.8µM
NC(=O)C1CCN(C(=O)C[C@@H]2CCNC[C@@H]2Cc2cc(COc3ccccc3)on2)CC1	n	n	n	n	n
O=C(c1ccc(Cl)nc1)N1CCC2(CC1)CC(c1cccc(C(F)(F)F)c1)=NO2	x	x	35.5µM!	x	u
CN1CCN(CCCNc2nccc(-c3ccccn3)n2)CC1	n	n	n	n	n
Oc1ccccc1CN1CC(CNc2cccnc2)C2(C1)CN(c1ccccc1)C2 (centres undefined)	n	n	63µM	n	u
O=C1NC(=NC2CCCC2)C2(CCN(Cc3ccc(F)cc3)C2)N1c1cccnc1 (centres undefined)	n	x	n	x	22µM
Cn1ncc2c(C(=O)NCCCNC(=O)OC(C)(C)C)cc(-c3ccccc3F)nc21	x	x	45µM	x	u
O=C(NCc1ccccn1)C1CCc2nnc(-c3cccc(C(F)(F)F)c3)n21 (centres undefined)	n	x	n	x	n
O=C(c1cccc(Cl)c1)N1CCN(C(=O)c2cccc(-c3ccccn3)c2)CC1	n	x	u	x	u
COCCn1c(=O)c(C(=O)N2CCN(C(=O)c3ccc(Cl)nc3)CC2)nc2cccnc21	n	x	n	x	n
O=C(Cc1ccccn1)N1CCCC2(CNc3ncccc3[S+](=O)([O-])N2)C1 (centres undefined)	x	x	u	x	n
Cc1cc(Cn2cc3c4c(cccc42)[C@H](CC(C)C)N[C@H](C(=O)NC2CCCC2)C3)no1	n	n	40µM	n	32µM
O=C(NC1CCCCCC1)c1ccc2nc(-c3ccccn3)oc2c1	n	x	u	x	u
CC(=O)Nc1cccc(-c2ncc3c(n2)OCCN(Cc2ccccc2)C3=O)c1	n	u	u	n	u
Cn1ncc2c(C(=O)Nc3cccc(Cl)c3)cc(-c3ccc(Cl)nc3)nc21	n	x	u	x	u
Cc1ccc(C(=O)N2CCc3nc(C(C)C)nc(-c4ccc(O)cc4)c3CC2)cc1	n	n	n	n	n
COc1cccc(CNC(=O)C2CCN(C(=O)c3ccc(-c4ccccc4OC)cc3)CC2)c1	n	x	u	x	u
O=C(NC1CCCN(c2ccnc3ccnn23)C1)c1ccc(Cl)cc1 (centres undefined)	n	x	40µM	x	u
CC1(C)CC2CC(C)(CN2C(=O)CC(c2ccccc2Cl)c2c[nH]c3ccccc23)C1 (centres undefined)	n	n	25µM	n	u
